Tests used:
Experiment in all cases: thermal shift delta Tm vs DMSO control; higher = stronger stabilization (binding)
Settings in all cases: 12.5 µM; protein concentration 2 µM
[1] = test system: LOC_OS01G57100-cb003
In short: (§1)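 Thermal shift values come from differential scanning fluorimetry on purified rice kinase domains made in E. coli, with melting temperatures obtained from Boltzmann fits. Samples of 19.5 μl held 2 μM kinase, 100 mM potassium phosphate pH 7.5, 150 mM NaCl, 10% glycerol, 5 × SYPRO Orange and compound in DMSO, and were heated from 25°C to 95°C at 0.05°C/s. Each shift is a triplicate mean relative to the DMSO-only protein sample.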

[2] = test system: LOC_OS01G60330-cb001
In short: as §1

[3] = test system: LOC_OS01G60700-cb002
In short: as §1

[4] = test system: LOC_OS01G63280-cb003
In short: as §1

[5] = test system: LOC_OS01G67340-cb003
In short: as §1

[6] = test system: LOC_OS01G70970-cb002
In short: as §1

[7] = test system: LOC_OS02G07810-cb001
In short: as §1

[8] = test system: LOC_OS02G08530-cb003
In short: as §1

[9] = test system: LOC_OS02G14120-cb001
In short: as §1

[10] = test system: LOC_OS02G17970-cb001
In short: as §1

[11] = test system: LOC_OS02G45750-cb003
In short: as §1

[12] = test system: LOC_OS02G54510-cb004
In short: as §1

[13] = test system: LOC_OS03G04050-cb001
In short: as §1

[14] = test system: LOC_OS03G12390-cb001
In short: as §1

[15] = test system: LOC_OS03G27990-cb004
In short: as §1

[16] = test system: LOC_OS03G50450-cb001
In short: as §1

[17] = test system: LOC_OS03G50810-cb003
In short: as §1

[18] = test system: LOC_OS04G35114-cb001
In short: as §1

[19] = test system: T1, LOC_OS04G38480-cb003
T1 sequence (whole entry): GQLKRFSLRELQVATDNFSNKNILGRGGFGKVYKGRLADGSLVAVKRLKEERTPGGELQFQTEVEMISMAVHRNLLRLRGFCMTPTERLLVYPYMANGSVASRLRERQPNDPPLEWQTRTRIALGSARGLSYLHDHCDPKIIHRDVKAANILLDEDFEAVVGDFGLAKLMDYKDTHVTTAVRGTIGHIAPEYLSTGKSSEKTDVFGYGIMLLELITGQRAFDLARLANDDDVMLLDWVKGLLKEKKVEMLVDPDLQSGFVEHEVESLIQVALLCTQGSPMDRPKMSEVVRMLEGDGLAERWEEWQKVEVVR
In short: as §1

[20] = test system: T2, LOC_OS04G41100-cb001
T2 sequence (whole entry): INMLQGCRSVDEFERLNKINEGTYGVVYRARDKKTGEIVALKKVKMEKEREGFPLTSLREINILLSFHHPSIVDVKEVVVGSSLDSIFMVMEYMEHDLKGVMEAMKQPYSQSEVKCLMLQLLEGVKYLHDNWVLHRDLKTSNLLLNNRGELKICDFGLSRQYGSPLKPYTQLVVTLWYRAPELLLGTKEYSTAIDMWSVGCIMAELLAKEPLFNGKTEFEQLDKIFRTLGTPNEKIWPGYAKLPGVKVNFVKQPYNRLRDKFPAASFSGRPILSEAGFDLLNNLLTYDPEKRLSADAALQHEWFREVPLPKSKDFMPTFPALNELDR
In short: as §1
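Further: purified Escherichia coli-expressed rice kinase domain construct.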

## Fc1ccc2[nH]ccc2c1-c1nc(N2CCOCC2)c2sc(CN3CCN(CC4CC4)CC3)cc2n1
[1]
  thermal shift delta Tm: 1.16 °C
[2]
  thermal shift delta Tm: 0.82 °C
[3]
  thermal shift delta Tm: 1.22 °C
[4]
  thermal shift delta Tm: 0.86 °C
[5]
  thermal shift delta Tm: 0.95 °C
[6]
  thermal shift delta Tm: 0.31 °C
[7]
  thermal shift delta Tm: 0.15 °C
[8]
  thermal shift delta Tm: 0.45 °C
[9]
  thermal shift delta Tm: 0.72 °C
[10]
  thermal shift delta Tm: 0.68 °C
[11]
  thermal shift delta Tm: 0 °C
[12]
  thermal shift delta Tm: -0.03 °C
[13]
  thermal shift delta Tm: 0.21 °C
[14]
  thermal shift delta Tm: 0.01 °C
[15]
  thermal shift delta Tm: 0 °C
[16]
  thermal shift delta Tm: -0.17 °C
[17]
  thermal shift delta Tm: 1.38 °C
[18]
  thermal shift delta Tm: 0.63 °C
[19]
  thermal shift delta Tm: 0.91 °C
[20]
  thermal shift delta Tm: 0.18 °C

## C[S+]([O-])c1ccc(-c2nc(-c3ccc(F)cc3)c(-c3ccncc3)[nH]2)cc1 (stereo not given)
[1]
  thermal shift delta Tm: 1.65 °C
[2]
  thermal shift delta Tm: 1.11 °C
[3]
  thermal shift delta Tm: 1.91 °C
[4]
  thermal shift delta Tm: 1.11 °C
[5]
  thermal shift delta Tm: -0.03 °C
[6]
  thermal shift delta Tm: 0.63 °C
[7]
  thermal shift delta Tm: 1.46 °C
[8]
  thermal shift delta Tm: 1.44 °C
[9]
  thermal shift delta Tm: 1.3 °C
[10]
  thermal shift delta Tm: 0.84 °C
[11]
  thermal shift delta Tm: 1.21 °C
[12]
  thermal shift delta Tm: 0.81 °C
[13]
  thermal shift delta Tm: 1.08 °C
[14]
  thermal shift delta Tm: 0.78 °C
[15]
  thermal shift delta Tm: 0.58 °C
[16]
  thermal shift delta Tm: 0.08 °C
[17]
  thermal shift delta Tm: 0.32 °C
[18]
  thermal shift delta Tm: 1.35 °C
[19]
  thermal shift delta Tm: 1.26 °C
[20]
  thermal shift delta Tm: 1.23 °C

## O=C1NC(=O)C(c2cnc3ccccn23)=C1c1cn2c3c(cc(F)cc13)CN(C(=O)N1CCCCC1)CC2
[1]
  thermal shift delta Tm: 1.16 °C
[2]
  thermal shift delta Tm: 3.68 °C
[3]
  thermal shift delta Tm: 2.25 °C
[4]
  thermal shift delta Tm: 0.82 °C
[5]
  thermal shift delta Tm: 0.19 °C
[6]
  thermal shift delta Tm: 0.64 °C
[7]
  thermal shift delta Tm: 1.59 °C
[8]
  thermal shift delta Tm: 1.8 °C
[9]
  thermal shift delta Tm: 0.04 °C
[10]
  thermal shift delta Tm: 2.16 °C
[11]
  thermal shift delta Tm: 0.77 °C
[12]
  thermal shift delta Tm: 0 °C
[13]
  thermal shift delta Tm: 0.57 °C
[14]
  thermal shift delta Tm: 4.58 °C
[15]
  thermal shift delta Tm: 0.13 °C
[16]
  thermal shift delta Tm: 0.64 °C
[17]
  thermal shift delta Tm: 0.95 °C
[18]
  thermal shift delta Tm: 1.35 °C
[19]
  thermal shift delta Tm: 1.47 °C
[20]
  thermal shift delta Tm: 1.44 °C

## COc1cc(N2CCN(C)CC2)ccc1Nc1nccc(-c2cn(C)c3cnccc23)n1
[1]
  thermal shift delta Tm: 1.48 °C
[2]
  thermal shift delta Tm: 2 °C
[3]
  thermal shift delta Tm: 1.01 °C
[4]
  thermal shift delta Tm: 0.34 °C
[5]
  thermal shift delta Tm: 0.37 °C
[6]
  thermal shift delta Tm: 0.31 °C
[7]
  thermal shift delta Tm: 0.46 °C
[8]
  thermal shift delta Tm: 3.48 °C
[9]
  thermal shift delta Tm: 5.04 °C
[10]
  thermal shift delta Tm: 0.61 °C
[11]
  thermal shift delta Tm: 2.73 °C
[12]
  thermal shift delta Tm: 0.02 °C
[13]
  thermal shift delta Tm: 0.3 °C
[14]
  thermal shift delta Tm: 9.57 °C
[15]
  thermal shift delta Tm: 0.05 °C
[16]
  thermal shift delta Tm: -0.05 °C
[17]
  thermal shift delta Tm: 1.79 °C
[18]
  thermal shift delta Tm: 4.35 °C
[19]
  thermal shift delta Tm: 1.32 °C
[20]
  thermal shift delta Tm: 0.51 °C

## Nc1ccc(C(=O)Nc2cccc(-c3nc(N4CCOCC4)c4oc5ncccc5c4n3)c2)cn1
[1]
  thermal shift delta Tm: 1.26 °C
[2]
  thermal shift delta Tm: 1.1 °C
[3]
  thermal shift delta Tm: 1.16 °C
[4]
  thermal shift delta Tm: -0.04 °C
[5]
  thermal shift delta Tm: -0.15 °C
[6]
  thermal shift delta Tm: 0.23 °C
[7]
  thermal shift delta Tm: 0.77 °C
[8]
  thermal shift delta Tm: 1.1 °C
[9]
  thermal shift delta Tm: 0.34 °C
[10]
  thermal shift delta Tm: 0.35 °C
[11]
  thermal shift delta Tm: 0.01 °C
[12]
  thermal shift delta Tm: 0.01 °C
[13]
  thermal shift delta Tm: 1.54 °C
[14]
  thermal shift delta Tm: 0.36 °C
[15]
  thermal shift delta Tm: 0.09 °C
[16]
  thermal shift delta Tm: 0.25 °C
[17]
  thermal shift delta Tm: 0.09 °C
[18]
  thermal shift delta Tm: 0.9 °C
[19]
  thermal shift delta Tm: 0.66 °C
[20]
  thermal shift delta Tm: 0.52 °C

## O=C1NC(=O)/C(=C/c2ccc3c(c2)OC(F)(F)O3)S1
[1]
  thermal shift delta Tm: 2.63 °C
[2]
  thermal shift delta Tm: 0.63 °C
[3]
  thermal shift delta Tm: 1.33 °C
[4]
  thermal shift delta Tm: 0.41 °C
[5]
  thermal shift delta Tm: 0.47 °C
[6]
  thermal shift delta Tm: 0.52 °C
[7]
  thermal shift delta Tm: 1.34 °C
[8]
  thermal shift delta Tm: 0.96 °C
[9]
  thermal shift delta Tm: -0.18 °C
[10]
  thermal shift delta Tm: 0.93 °C
[11]
  thermal shift delta Tm: 1.3 °C
[12]
  thermal shift delta Tm: 0.48 °C
[13]
  thermal shift delta Tm: 0.81 °C
[14]
  thermal shift delta Tm: 0.94 °C
[15]
  thermal shift delta Tm: 0.43 °C
[16]
  thermal shift delta Tm: 0.55 °C
[17]
  thermal shift delta Tm: 0.65 °C
[18]
  thermal shift delta Tm: 0.97 °C
[19]
  thermal shift delta Tm: 1.58 °C
[20]
  thermal shift delta Tm: 0.5 °C

## CC(C)(CCCCCC(O)CCCCCC(C)(C)C(=O)O)C(=O)O
[1]
  thermal shift delta Tm: -0.51 °C
[2]
  thermal shift delta Tm: 1.18 °C
[3]
  thermal shift delta Tm: 0.87 °C
[4]
  thermal shift delta Tm: -0.01 °C
[5]
  thermal shift delta Tm: 0.52 °C
[6]
  thermal shift delta Tm: 0.21 °C
[7]
  thermal shift delta Tm: 0.4 °C
[8]
  thermal shift delta Tm: 0.32 °C
[9]
  thermal shift delta Tm: 0.05 °C
[10]
  thermal shift delta Tm: 0.59 °C
[11]
  thermal shift delta Tm: 0.72 °C
[12]
  thermal shift delta Tm: 0.34 °C
[13]
  thermal shift delta Tm: 0.51 °C
[14]
  thermal shift delta Tm: -0.22 °C
[15]
  thermal shift delta Tm: 0.25 °C
[16]
  thermal shift delta Tm: 0.67 °C
[17]
  thermal shift delta Tm: 0.41 °C
[18]
  thermal shift delta Tm: 0.9 °C
[19]
  thermal shift delta Tm: 2.27 °C
[20]
  thermal shift delta Tm: 0.2 °C

## COc1cc2c(Oc3ccc(NC(=O)C4(C(=O)Nc5ccc(F)cc5)CC4)cc3F)ccnc2cc1OCCCN1CCOCC1
[1]
  thermal shift delta Tm: 0.61 °C
[2]
  thermal shift delta Tm: 1.45 °C
[3]
  thermal shift delta Tm: 0.58 °C
[4]
  thermal shift delta Tm: 0.93 °C
[5]
  thermal shift delta Tm: 3.45 °C
[6]
  thermal shift delta Tm: 2.5 °C
[7]
  thermal shift delta Tm: 1.74 °C
[8]
  thermal shift delta Tm: 1.31 °C
[9]
  thermal shift delta Tm: 7.45 °C
[10]
  thermal shift delta Tm: 0.62 °C
[11]
  thermal shift delta Tm: 3.41 °C
[12]
  thermal shift delta Tm: 2.08 °C
[13]
  thermal shift delta Tm: 0.79 °C
[14]
  thermal shift delta Tm: 0.18 °C
[15]
  thermal shift delta Tm: 0.69 °C
[16]
  thermal shift delta Tm: 0.65 °C
[17]
  thermal shift delta Tm: 3.35 °C
[18]
  thermal shift delta Tm: 3.93 °C
[19]
  thermal shift delta Tm: 3.42 °C
[20]
  thermal shift delta Tm: 1.7 °C

## C=CC(=O)Nc1cccc(Oc2nc(Nc3ccc(N4CCN(C)CC4)cc3)ncc2Cl)c1
[1]
  thermal shift delta Tm: -0.75 °C
[2]
  thermal shift delta Tm: 1.82 °C
[3]
  thermal shift delta Tm: 0.8 °C
[4]
  thermal shift delta Tm: 0.27 °C
[5]
  thermal shift delta Tm: -0.1 °C
[6]
  thermal shift delta Tm: 3.9 °C
[7]
  thermal shift delta Tm: 0.94 °C
[8]
  thermal shift delta Tm: 2.58 °C
[9]
  thermal shift delta Tm: 8.31 °C
[10]
  thermal shift delta Tm: 0 °C
[11]
  thermal shift delta Tm: 3.96 °C
[12]
  thermal shift delta Tm: 0.5 °C
[13]
  thermal shift delta Tm: 0.53 °C
[14]
  thermal shift delta Tm: 3.42 °C
[15]
  thermal shift delta Tm: 2.49 °C
[16]
  thermal shift delta Tm: 1.35 °C
[17]
  thermal shift delta Tm: 4.77 °C
[18]
  thermal shift delta Tm: 3.8 °C
[19]
  thermal shift delta Tm: 1.67 °C
[20]
  thermal shift delta Tm: 1.1 °C

— the supplement of paper PMC9694430
